This is an account of results in PubChem BioAssay AID652053 (Broad Institute, 2013).

The structures appear in SMILES notation. About 930 (72%) of roughly 1,300 compounds were called active.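 The calls were made as follows: active = fitted curve reaches 40% activation signal increase at or below the top valid tested concentration in every replicate test; inconclusive = replicate tests disagree in their calls; inactive = all replicate tests inactive, including effects opposite the expected signal rise.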 So high a share suggests a set chosen from earlier hits. A selection follows. Entries with a potency or affinity are not part of this list.

A short description of the experiment: suppression of miR-122 activity, Renilla luciferase sensor – cell-based, Huh7 psiCHECK-miR122, cherry-pick, dose response (AID 652053). The conditions noted are these: Huh7 psiCHECK-miR122 Renilla luciferase reporter, 48 h; series mostly up to 35 µM; activation (miR-122 inhibition): at the top concentration. On the technique in general: In a reporter assay the amount or activity of a reporter protein is the signal.
Regarding `CC(=O)N1N=C(c2ccccc2)CC1c1cccs1` (centres undefined), the “activation (miR-122 inhibition)” value is 1.31% (inactive).
In the case of `CCC(=O)N1[C@H](CN(C)C(C)=O)[C@@H](c2ccc(C3=CCCC3)cc2)[C@@H]1CO` it was 3.62% (inactive); in that of `C[C@@H]1CN([C@H](C)CO)C(=O)c2cc(NC(=O)Nc3cccc4ccccc34)ccc2O[C@@H]1CN(C)C(=O)Nc1ccccc1`, -12.2% (inactive); in that of `CCNc1nc(N)nc(Oc2ccc(OCCOc3ccccc3)nn2)n1`, -13.6% (inactive).
Consider `CCOc1ccccc1NS(=O)(=O)N(C)C`, for which the “activation (miR-122 inhibition)” value is -3.18% (inactive).
In the case of `C[C@@H]1CN([C@H](C)CO)C(=O)c2cccc(NC(=O)Nc3ccccc3)c2O[C@H]1CN(C)Cc1ccc(C(=O)Nc2ccccc2N)cc1` it was 50% (inactive); in that of `C[C@@H]1CN([C@@H](C)CO)C(=O)c2cccc(NC(=O)Nc3ccccc3)c2O[C@H]1CN(C)Cc1ccc(C(=O)Nc2ccccc2N)cc1`, 11.5% (inactive).
On to `C[C@H]1CN([C@@H](C)CO)C(=O)c2cccc(NC(=O)Nc3ccccc3)c2O[C@H]1CN(C)Cc1ccc(C(=O)Nc2ccccc2N)cc1`, for which the “activation (miR-122 inhibition)” value was 40% (inactive).
`C[C@H](CO)N1C[C@H](C)[C@@H](CN(C)C(=O)NC2CCCCC2)Oc2ccc(NC(=O)Nc3cccc4ccccc34)cc2CC1=O`: the “activation (miR-122 inhibition)” value was 1.35% (inactive).
The same measure for `CC/C(=N\NC(=O)c1ccc2c(c1)OCO2)C12CC3CC(CC(C3)C1)C2`: 1.6% (inactive).
As to `O=C(C(c1ccccc1)c1ccccc1)N1CCOCC1`, the “activation (miR-122 inhibition)” value is -2.67% (inactive).
Regarding `COc1ccc(C(=O)Oc2ccc(C(=S)N3CCOCC3)cc2)cc1`, the “activation (miR-122 inhibition)” value was -8.09% (inactive).
In the case of `COc1ccc(C(=O)Nc2nc3c(s2)CCCC3)cc1S(=O)(=O)N1CCCc2ccccc21`, the “activation (miR-122 inhibition)” value is 4.39% (inactive).
Turning to `C[C@H]1CN([C@@H](C)CO)C(=O)c2cc(C#CC(C)(C)O)cnc2O[C@H]1CN(C)Cc1cncnc1`, the “activation (miR-122 inhibition)” value is -18.5% [at 30 µM] (inactive).
The same measure for `CCCC#Cc1cnc2c(c1)C(=O)N([C@H](C)CO)C[C@H](C)[C@H](CN(C)C(=O)c1ccccc1)O2`: 21.1% (inactive).
For the compound `COCC(=O)N(C)C[C@@H]1Oc2ncc(C#Cc3cccnc3)cc2C(=O)N([C@H](C)CO)C[C@H]1C`, the “activation (miR-122 inhibition)” value was 0.781% (inactive).
The same measure for `C[C@@H]1CN([C@H](C)CO)C(=O)Cc2cc(NC(=O)Nc3cccc4ccccc34)ccc2O[C@@H]1CN(C)C(=O)NC1CCCCC1`: 28.5% [at 30 µM] (inactive); for `O=C(NNC(=S)NC1CCCCC1)c1ccc2c(c1)OCO2`: 31.1% (inactive); for `Cc1ccc(Cl)cc1NC(=S)N(CCCN1CCOCC1)Cc1ccccn1`: -1.59% (inactive).
Regarding `COCCn1c(C)cc(C(=O)COC(=O)c2cc3c(s2)CCC3)c1C`, the “activation (miR-122 inhibition)” value was 8.83% (inactive).
With `O=C(c1ccccc1)c1ccc(-c2ccc(O)cc2)cc1`, the “activation (miR-122 inhibition)” value was 36.8% (inactive).
Take `O=C(OCc1ccccc1Cl)c1ccccc1C(=O)c1ccccc1`: the “activation (miR-122 inhibition)” value is 37.3% (inactive).
In the case of `COCC(=O)NC[C@H]1[C@H](c2ccccc2)[C@@H](CO)N1C(=O)c1ccccc1` it was -6.6% (inactive); in that of `CC(=O)Nc1ccc(S(=O)(=O)NCCc2ccc(S(N)(=O)=O)cc2)cc1`, 19.7% (inactive).
